The values below come from PubChem BioAssay (NCATS).

SMILES strings stand for the structures. Several values for one entry are separate records, joined by “and”; a condition that tells them apart may be missing. Equal values may be shown once. Records with an inconclusive call do not appear. A structure can be active in one record and inactive in another. Activity calls are given as the source filed them. Unless noted, calls come from the whole dose curve; as a rule, active = well fitted curve in the direction sought with a large enough effect; inconclusive = small, poorly fitted or top-dose-only effect, or another doubt; inactive = no such curve, though single readings can be large; an effect the other way counts as inactive or inconclusive.

Test [1] in a line: Cellular Toxicity (caspase-3) Renal Proximal Tubule (AID 667).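 Note: cells exposed to compound for 16 hours at 37 °C before detection.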 Note: potency is the fitted concentration of half-maximal effect. Conditions: Potency: caspase-3 activation. An outline of the steps:
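AC50 derived by standard Hill fit of concentration-response data, normalized between DMSO basal and 10 uM staurosporine as 100% stimulation. Cells: primary rat kidney proximal tubule, 16 h treatment at 37 °C.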

Test [2] has as its target Guanine nucleotide-binding protein G(i) subunit alpha-1 (Homo sapiens) (UniProt P63096). Briefly: qHTS Assay for Inhibitors of RGS12 GoLoco Motif Activity (Green Fluorophore) (AID 879).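 Note: negative values mean loss of peptide binding seen as reduced polarization.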 An outline of the steps: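 Fluorescence polarization assay: 50 nM Gαi1 with 10 nM FITC-labeled RGS12 GoLoco peptide in 10 mM Tris pH 7.5, 150 mM NaCl, 0.1 mM GDP, 0.05% NP40, 10 min at room temperature with compound.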

Test [3] in a line: qHTS Assay for Identification of Small Molecule Antagonists for NFkB Signaling Pathway (AID 895; active = well fitted inhibition curve with a large enough effect in the signal ratio, with a control signal flat, not every such curve was filed as active; the % refers to the signal ratio; note: potency is the fitted concentration of half-maximal effect). The procedure, abridged: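 ME-180 NFkB-bla cells (beta-lactamase under NFkB response element), plated overnight, treated with compound then 10 pM TNF alpha (about EC50) for 5 hrs at 37 C. LiveBLAzer FRET read at 460/530 nm emission, 405 nm excitation.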
The nature of test [4]: qHTS Assay for Identification of Small Molecule Antagonists for Thrombopoietin (TPO) Signaling Pathway (AID 918). Note: potency is the fitted concentration of half-maximal effect; nearly all actives have a fitted effect of over 60% in size. Conditions: TPO-dependent cell signaling reporter, antagonist mode. An outline of the steps: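 Ba/F3 (murine, hTPO-R, GPIIb-luc reporter); overnight IL-3 withdrawal; cpd + TPO 26 pM final (EC50); 24 h 37 C/5% CO2; Steadylite luminescence after 10 min RT.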
Background: Quantitative high-throughput screening tests each substance at several concentrations.

Test [5] is described as follows: Cell Viability - LYMP2-001 (AID 921).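 Note: cells exposed to compound for 24 h at 37 °C; nearly all actives have a fitted effect of over 70% in size.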 Note: potency is the fitted concentration of half-maximal effect. An outline of the steps:
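Steps: seed 2500 lymphoblastoid cells/well; 5 hr, 37 C; add compound; 24 hr, 37 C; CellTiter-Glo reagent, 30 min room temperature; read luminescence. Concentration-response modeled by Hill equation for AC50.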

Test [6] addresses Muscarinic acetylcholine receptor M1 (Rattus norvegicus) (UniProt P08482). Briefly: qHTS Assay for Antagonists of Acetylcholine Muscarinic M1 Receptor: Kinetic Measurement of Intracellular Calcium Response (AID 943).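 Note: Fluo-4 calcium signal as peak divided by basal fluorescence over 4 min; series mostly up to about 35 µM; nearly all actives have a fitted effect of over 75% in size.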 The procedure, abridged:
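Rat M1-CHO cells, 2000/well, overnight → Fluo-4 no-wash dye with probenecid, 1 h 37C → compound 10 min, room temp → basal read 6 s → carbachol EC80 (100 nM) → 4 min kinetic read; peak/basal.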

The target is the same in test [7]. Briefly: qHTS Assay for Antagonists of Acetylcholine Muscarinic M1 Receptor: Measurement of IP-One Response (AID 944). Note: nearly all actives have a fitted effect of over 75% in size. An outline of the steps: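 M1-CHO (rat), 2000 cells/well, overnight recovery; cpd 10 min; carbachol EC80 (200 nM), 30 min, HEPES buffer + 50 mM LiCl pH 7.4; IP-One HTRF, Ex 337, Em 620/665 nm.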
The target of test [8] is Pyruvate kinase (Leishmania mexicana) (UniProt Q27686). Briefly: qHTS Validation Assay for Inhibitors of Leishmania Mexicana Pyruvate Kinase (AID 945). An outline of the steps: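 An endpoint luciferase assay: 0.2 nM LmPYK E451W turns over 0.5 mM PEP with 0.1 mM ADP for 1 h at room temperature, pH 7.2, before PKLight addition. Values are normalized to DMSO-only wells.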
Pyruvate kinase (Leishmania mexicana), sequence (Q27686 2-499 E452W): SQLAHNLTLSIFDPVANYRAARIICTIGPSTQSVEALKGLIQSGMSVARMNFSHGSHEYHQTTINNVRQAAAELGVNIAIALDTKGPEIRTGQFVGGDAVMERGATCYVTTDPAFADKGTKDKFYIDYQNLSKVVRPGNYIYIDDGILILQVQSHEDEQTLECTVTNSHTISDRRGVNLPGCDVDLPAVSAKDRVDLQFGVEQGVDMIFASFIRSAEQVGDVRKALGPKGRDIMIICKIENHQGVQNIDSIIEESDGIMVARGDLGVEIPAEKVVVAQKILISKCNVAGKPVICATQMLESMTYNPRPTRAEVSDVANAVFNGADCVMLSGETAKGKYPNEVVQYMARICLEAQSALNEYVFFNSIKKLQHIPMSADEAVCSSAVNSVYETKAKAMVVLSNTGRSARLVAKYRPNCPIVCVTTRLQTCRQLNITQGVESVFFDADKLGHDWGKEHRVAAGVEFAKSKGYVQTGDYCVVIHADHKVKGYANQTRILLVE
Test [9] is described as follows: MultiTox-Fluor Cytotoxicity Assay - LYMP1-001 - Dead Cells (AID 946). Note: potency is the fitted concentration of half-maximal effect. An outline of the steps: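 Cytotoxicity as increased dead-cell protease fluorescence (bis-AAF-R110, 485/520 nm), read 60 min after MultiTox-Fluor reagent. Human lymphoblastoid line exposed 16 h; Hill-fitted AC50, with DMSO as 0% and 15 uM tetraoctylammonium bromide as 100%.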
Test [10] deals with Cytochrome P450 3A4 (Homo sapiens) (UniProt P08684). Kind of test: qHTS Assay for Inhibitors and Substrates of Cytochrome P450 3A4 (AID 884). Note: series mostly up to about 57 µM; nearly all actives have a fitted effect of over 50% in size. The procedure, abridged:
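20 nM human CYP3A4 with 25 uM Luciferin-PPXE (at KM) in 200 mM KPO4, preincubated 10 min with compound; NADPH regeneration started a 60 min RT reaction. Luciferin detected by luminescence, normalized to 57 uM ketoconazole as full inhibition.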

The nature of test [11]: Confirmation and Secondary Assay for Modulators of Hemoglobin Beta Chain Splicing at IVS2 654 locus (AID 910).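 Note: HeLa cells stably carrying EGFP split by mutant beta-globin IVS2-654 intron.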 The procedure, abridged:
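HeLa cells stably expressing EGFP interrupted by β-globin IVS2-654 intron, seeded overnight in Opti-MEM/2% FCS, then treated 2 days at 37 °C. Restored splicing read as total peak GFP intensity per well by laser scanning cytometry (488 nm excitation, 500–520 nm emission); 500 nM antisense PNA as control.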

Test [12] in a line: qHTS Assay for Identification of Small Molecule Agonists for Thrombopoietin (TPO) Signaling Pathway (AID 917). An outline of the steps:
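Luminescence from a Glycoprotein IIb promoter–driven luciferase reporter served as read-out in murine Ba/F3 cells carrying the human TPO receptor. Cells, deprived of IL-3 overnight, received compounds with 26 pM TPO and were incubated 24 hrs at 37 C.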

Test [13] can be described thus: Confirmation and Secondary Assay for Modulators of Hemoglobin Beta Chain Splicing at IVS2 705 locus (AID 930).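 Note: HeLa cells stably expressing the EGFP-705 splicing reporter; GFP fluorescence per well restored by corrected splicing of the IVS2-705 intron in EGFP; series mostly up to about 46 µM.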 An outline of the steps:
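Per-well GFP, captured at 1 x 8 µm resolution with 488 nm excitation, served as the read-out for HeLa EGFP-705 cells incubated 2 days with test compound versus DMSO.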

Test [14] is described as follows: MultiTox-Fluor Cytotoxicity Assay - LYMP1-001 - Live Cells (AID 947).
The target of test [15] is Cytochrome P450 2C19 (Homo sapiens) (UniProt P33261). Briefly: qHTS Assay for Inhibitors and Substrates of Cytochrome P450 2C19 (AID 899). Note: nearly all actives have a fitted effect of over 60% in size. Note: potency is the fitted concentration of half-maximal effect. An outline of the steps:
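Luminescent read-out of luciferin formed from Luciferin-H EGE (10uM, equal to KM). Enzyme 5nM in 50mM KPO4; compound added, 10 min at 37C, then NADPH regenerating system for 60 min at 37C. Full inhibition defined by 57uM ketoconazole.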

The target of test [16] is Cytochrome P450 2C9 (Homo sapiens) (UniProt P11712). Briefly: qHTS Assay for Inhibitors and Substrates of Cytochrome P450 2C9 (AID 883). Note: nearly all actives have a fitted effect of over 60% in size. Note: potency is the fitted concentration of half-maximal effect. An outline of the steps:
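10nM CYP2C9 + 100uM Luciferin-H (=KM), 25mM KPO4; cpd 10 min 37C; NADPH regen, 60 min 37C; stop/detect with P450 Glo-Buffer 20 min; luminescence. Norm. to 57uM sulphaphenazole as full inhibition.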

Test [17] concerns the target Cytochrome P450 2D6 (Homo sapiens) (UniProt P10635). Briefly: qHTS Assay for Inhibitors and Substrates of Cytochrome P450 2D6 (AID 891).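 Note: luciferin methyl ether substrate demethylated by CYP2D6 with NADPH regeneration; nearly all actives have a fitted effect of over 60% in size.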 The procedure, abridged: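 Human CYP2D6 (5 nM) with 30 uM Luciferin-ME EGE (at Km) in 100 mM KPO4, compound preincubated 10 min, then NADPH regeneration system for 60 min at room temperature. Luciferin read by luminescence; normalized to 1.43 uM quinidine.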

Test [18] deals with Cytochrome P450 3A4 (Homo sapiens) (UniProt P08684). Briefly: qHTS Assay for Activators of Cytochrome P450 3A4 (AID 885). Note: nearly all actives have a fitted effect of over 65% in size. The procedure, abridged: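 Signal was normalized against complete inhibition by 57 uM ketoconazole. The reaction used 20nM CYP3A4 with 25uM Luciferin-PPXE, 10-min compound preincubation and a 60-min NADPH-supported step at RT.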
Cytochrome P450 3A4 (Homo sapiens), sequence (P08684 whole entry, looked up): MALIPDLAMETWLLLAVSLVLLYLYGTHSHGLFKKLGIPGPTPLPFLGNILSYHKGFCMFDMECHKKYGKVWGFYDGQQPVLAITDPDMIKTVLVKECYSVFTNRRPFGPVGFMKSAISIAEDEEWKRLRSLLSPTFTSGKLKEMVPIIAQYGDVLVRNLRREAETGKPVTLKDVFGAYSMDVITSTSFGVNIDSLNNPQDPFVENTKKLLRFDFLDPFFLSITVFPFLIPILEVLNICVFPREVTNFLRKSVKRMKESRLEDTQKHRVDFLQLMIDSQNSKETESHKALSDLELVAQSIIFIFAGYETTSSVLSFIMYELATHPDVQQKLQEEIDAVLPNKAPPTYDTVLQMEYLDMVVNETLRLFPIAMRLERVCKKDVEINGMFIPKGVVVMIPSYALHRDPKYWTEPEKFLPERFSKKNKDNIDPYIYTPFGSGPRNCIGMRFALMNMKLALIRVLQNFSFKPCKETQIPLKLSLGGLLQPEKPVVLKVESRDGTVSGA

Guanine nucleotide-binding protein G(i) subunit alpha-1 (Homo sapiens), sequence (P63096 whole entry, looked up): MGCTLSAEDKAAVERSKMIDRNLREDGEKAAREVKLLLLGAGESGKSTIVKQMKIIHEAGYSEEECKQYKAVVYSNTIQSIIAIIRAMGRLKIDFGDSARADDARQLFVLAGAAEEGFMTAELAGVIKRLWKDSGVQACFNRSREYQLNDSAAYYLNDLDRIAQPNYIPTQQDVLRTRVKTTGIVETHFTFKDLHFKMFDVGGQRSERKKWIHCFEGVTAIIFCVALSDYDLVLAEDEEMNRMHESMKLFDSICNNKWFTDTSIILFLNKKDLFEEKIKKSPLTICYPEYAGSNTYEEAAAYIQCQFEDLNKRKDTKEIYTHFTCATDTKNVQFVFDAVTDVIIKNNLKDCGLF
Cytochrome P450 2C9 (Homo sapiens), sequence (P11712 whole entry, looked up): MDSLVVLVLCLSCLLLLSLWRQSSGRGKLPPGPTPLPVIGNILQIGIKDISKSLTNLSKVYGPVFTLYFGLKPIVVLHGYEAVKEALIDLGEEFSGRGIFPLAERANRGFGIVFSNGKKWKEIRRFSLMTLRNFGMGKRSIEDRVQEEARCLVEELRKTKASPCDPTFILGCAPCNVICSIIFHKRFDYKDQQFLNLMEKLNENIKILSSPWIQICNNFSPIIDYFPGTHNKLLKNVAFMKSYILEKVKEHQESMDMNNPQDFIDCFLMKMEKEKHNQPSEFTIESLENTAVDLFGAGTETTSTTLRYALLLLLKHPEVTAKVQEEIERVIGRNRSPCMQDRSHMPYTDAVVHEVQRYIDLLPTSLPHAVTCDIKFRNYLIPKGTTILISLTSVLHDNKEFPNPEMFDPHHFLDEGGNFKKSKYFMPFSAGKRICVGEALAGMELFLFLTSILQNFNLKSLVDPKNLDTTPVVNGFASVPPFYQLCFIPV
Muscarinic acetylcholine receptor M1 (Rattus norvegicus), sequence (P08482 whole entry, looked up): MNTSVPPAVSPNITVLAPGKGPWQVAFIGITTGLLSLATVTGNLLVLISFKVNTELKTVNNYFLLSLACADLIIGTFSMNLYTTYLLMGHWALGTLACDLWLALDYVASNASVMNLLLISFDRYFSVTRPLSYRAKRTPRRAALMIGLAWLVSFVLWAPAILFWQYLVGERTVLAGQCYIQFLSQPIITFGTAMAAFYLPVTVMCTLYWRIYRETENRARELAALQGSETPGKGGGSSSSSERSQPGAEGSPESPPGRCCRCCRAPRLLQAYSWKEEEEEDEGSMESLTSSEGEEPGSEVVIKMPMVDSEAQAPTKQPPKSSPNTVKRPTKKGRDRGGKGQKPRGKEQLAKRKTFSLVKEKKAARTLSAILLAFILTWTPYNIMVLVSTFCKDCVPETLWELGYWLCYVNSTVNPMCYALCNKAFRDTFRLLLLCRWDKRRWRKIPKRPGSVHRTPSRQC
Cytochrome P450 2C19 (Homo sapiens), sequence (P33261 whole entry, looked up): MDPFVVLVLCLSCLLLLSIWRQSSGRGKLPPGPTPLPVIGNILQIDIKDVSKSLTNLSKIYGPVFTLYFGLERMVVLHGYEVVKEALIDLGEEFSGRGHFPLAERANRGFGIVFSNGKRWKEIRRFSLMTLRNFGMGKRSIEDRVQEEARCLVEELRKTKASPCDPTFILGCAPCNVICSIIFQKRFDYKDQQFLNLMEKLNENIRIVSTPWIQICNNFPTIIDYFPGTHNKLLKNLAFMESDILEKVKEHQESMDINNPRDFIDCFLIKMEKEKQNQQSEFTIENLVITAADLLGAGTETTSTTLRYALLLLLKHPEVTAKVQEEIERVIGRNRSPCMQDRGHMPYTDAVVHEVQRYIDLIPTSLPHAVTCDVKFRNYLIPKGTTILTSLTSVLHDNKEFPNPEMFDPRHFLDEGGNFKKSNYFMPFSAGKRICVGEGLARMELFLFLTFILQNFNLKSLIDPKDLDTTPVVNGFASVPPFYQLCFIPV
Cytochrome P450 2D6 (Homo sapiens), sequence (P10635 whole entry, looked up): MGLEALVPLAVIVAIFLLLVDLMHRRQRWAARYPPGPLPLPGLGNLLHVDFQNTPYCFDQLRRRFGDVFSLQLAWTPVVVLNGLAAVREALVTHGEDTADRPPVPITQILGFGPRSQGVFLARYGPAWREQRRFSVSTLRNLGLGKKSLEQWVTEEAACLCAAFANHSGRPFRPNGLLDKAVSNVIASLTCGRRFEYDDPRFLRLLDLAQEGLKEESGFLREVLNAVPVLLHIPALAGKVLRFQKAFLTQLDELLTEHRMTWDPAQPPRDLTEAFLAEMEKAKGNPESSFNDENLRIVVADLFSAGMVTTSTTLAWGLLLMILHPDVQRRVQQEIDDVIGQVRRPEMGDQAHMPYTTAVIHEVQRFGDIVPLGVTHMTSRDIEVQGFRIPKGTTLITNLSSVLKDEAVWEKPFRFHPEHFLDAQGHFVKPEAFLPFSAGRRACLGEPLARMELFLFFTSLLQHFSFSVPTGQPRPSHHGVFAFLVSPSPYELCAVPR

`CC1=C(/C=C/C(C)=C/C=C/C(C)=C/C(=O)Nc2ccc(O)cc2)C(C)(C)CCC1`: the Potency in test [1] is 31.6 µM (active); in [3] it was 6.31 µM (active); in test [4], 10 µM (active); in test [5] it was 39.8 µM (active); in test [9], 79.4 µM (active). The call in [2], in [6] and in test [7] was inactive. Moreover, the Potency result in test [8] was “inactive”.

In the case of `CC(=O)N[C@@H](CS)C(=O)O`, the call in test [2] and in test [6] was inactive. The Potency result in test [10] and in test [8] was “inactive” throughout.

Consider `NCCS`, for which the call in [2], in [11], in test [13], in [6] and in test [7] was inactive. Also, the Potency entry in [10], in test [3], in [12] and in test [8] was “inactive” each time.

For the compound `O=c1[nH]cnc2c1ncn2[C@H]1CC[C@@H](CO)O1`, the Potency entry in test [1], in test [10], in [5] and in [9] was “inactive” throughout. For the same compound, the outcome in test [14] was inactive.

In the case of `COc1ccccc1N1CCN(CCCNc2cc(=O)n(C)c(=O)n2C)CC1`, the outcome in test [2], in test [11] and in test [13] was inactive. In addition, the Potency entry in test [10], in [12] and in test [8] was “inactive” throughout. The Potency in test [15] is 7.94 µM (active).

As to `CCN(CC)CCOC(=O)c1ccc(N)cc1`, the outcome in [2], in test [11] and in [13] was inactive. The Potency entry in [10], in test [3], in test [12] and in [8] was “inactive” in each case.

For `CCN(CC)C(=O)c1ccc(O)c(OC)c1`, the compound was called inactive in test [2], in [6] and in [7]. Moreover, the Potency entry in test [16], in [10], in [17], in test [15], in test [12] and in test [8] was “inactive” in each case.

`O=C(O)Cc1cccc2ccccc12`: the Potency entry in [1], in [10], in test [5] and in [9] was “inactive” each time. Moreover, the outcome in test [14] was inactive.

Regarding `CN(C)CCC(c1ccccc1)c1ccccn1` (stereo not drawn), the Potency result in test [1], in [10], in test [5] and in test [9] was “inactive” throughout. Also, the compound was called inactive in test [11], in test [13] and in [14].

In the case of `O=c1c(-c2ccc(O)cc2)coc2cc(O)ccc12`, the Potency entry in test [1], in [17], in test [15], in test [5] and in [9] was “inactive” each time. The compound was classed as inactive in test [2], in test [18], in [11], in test [13] and in test [14]. Moreover, the Potency result in test [16] was “inactive and 6.31 µM (active)”.
